# Laboratory results taken from ChEMBL document CHEMBL3433997, “St. Jude Leishmania screening dataset” (2016).
# What was measured:
# Assay type in all cases: functional
# [1] = molecular target: Solute carrier family 2, facilitated glucose transporter member 1 (Homo sapiens) (UniProt P11166); test: ST_JUDE_LEISH: Cytotoxicity at 2uM final concentration against transgenic Leishmania Mexicana promastigotes LmGLUT1 that are glucose transport deficient and complemented with the human glucose transporter GLUT1. Activity is measured by DNA content using SYBR green in vitro
# [2] = molecular target: Hexose transporter 1 (Plasmodium falciparum) (UniProt O97467); test: ST_JUDE_LEISH: Cytotoxicity at 2uM final concentration against transgenic Leishmania Mexicana promastigotes LmPfHT that are glucose transport deficient and complemented with the Plasmodium falciparum hexose transporter. Activity is measured by DNA content using SYBR green in vitro
# [3] = molecular target: Glucose transporter (Leishmania mexicana) (UniProt O61059); test: ST_JUDE_LEISH: Cytotoxicity at 2uM final concentration against transgenic Leishmania Mexicana promastigotes LmGT2 that are glucose transport deficient and complemented with the L. Mexicana glucose transporter 2. Activity is measured by DNA content using SYBR green in vitro
# Sequence of Solute carrier family 2, facilitated glucose transporter member 1 (Homo sapiens) (P11166 whole entry): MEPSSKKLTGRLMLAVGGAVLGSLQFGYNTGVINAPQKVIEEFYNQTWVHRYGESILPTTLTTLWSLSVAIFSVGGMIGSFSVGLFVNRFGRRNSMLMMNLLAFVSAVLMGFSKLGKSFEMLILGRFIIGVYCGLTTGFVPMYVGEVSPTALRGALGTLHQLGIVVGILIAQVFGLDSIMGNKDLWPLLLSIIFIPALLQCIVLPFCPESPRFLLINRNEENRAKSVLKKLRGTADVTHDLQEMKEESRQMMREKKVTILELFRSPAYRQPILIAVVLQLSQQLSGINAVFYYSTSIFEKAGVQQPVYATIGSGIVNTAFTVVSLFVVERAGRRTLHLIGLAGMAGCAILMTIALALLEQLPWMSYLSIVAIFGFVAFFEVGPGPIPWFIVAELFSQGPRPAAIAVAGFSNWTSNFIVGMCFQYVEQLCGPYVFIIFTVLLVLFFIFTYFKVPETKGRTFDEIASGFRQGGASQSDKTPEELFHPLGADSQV
SMILES,inhibition [1] [%],inhibition [2] [%],inhibition [3] [%]
COc1ccc(Nc2ncc3c(-c4cccc(NC(=O)CC(C)C)c4)c[nH]c3n2)cc1OC,7.31,8.48,6.64
COCCNC(=O)C1CCN(C(c2ccc(Cl)cc2)c2ccc(Cl)cc2)CC1,7.23,6.03,9.02
CC(C)c1cc(Oc2c(I)cc(CCNCc3ccccc3)cc2I)ccc1O,0.46,1.39,0.47
CO/C(=C\C=C\c1cc2cc(Cl)c(Cl)cc2[nH]1)C(=O)NCCCN1CCN(c2cccc(Cl)c2)CC1,-1.14,-0.72,-1.82
Cc1ccc(-n2nc3ccc(NC(=O)c4ccc([N+](=O)[O-])o4)cc3n2)cc1C,60.8,82.4,40.3
CC1CCc2sc(-c3nnc(SC(C)C(=O)N4CCCC4)o3)cc2C1 (centres undefined),2.14,1.29,-4.77
O=C(/C=C/c1ccccc1O)N1CCC(CCN2CCC(c3c[nH]c4ccccc34)CC2)CC1,-5.26,-3.35,-2.57
CCNC(=O)N[C@@H]1CN[C@@H](C#Cc2cc3c(Nc4ccc(OCc5cccc(F)c5)c(Cl)c4)ncnc3s2)C1,-0.84,-1.15,-0.46
Nc1c2c(nc3ccc(NC(=O)CCCCCc4ccccc4)cc13)CCCC2,7.95,9.26,10
COc1ccc2ncc(Cl)c(CCN3CCC(NCc4ccc5c(n4)NC(=O)CO5)CC3)c2c1,7.95,5.92,6.59
COc1ccc2nc(C)cc(N/N=C/c3ccc([N+](=O)[O-])o3)c2c1,3.7,6.04,0.72
COc1ccc(CN(C)Cc2ccc(NC(=O)c3cccc4c(=O)c5cccc(C)c5[nH]c34)cc2)cc1OC,4.59,11.6,0.44
Cc1ccc(NC(=O)c2ccc(CN3CCCN(CCC(C)C)CC3)cc2)cc1C,14.1,14.9,15.6
